This passage reports binding signal results from article PMC7862700, “An all-to-all approach to the identification of sequence-specific readers for epigenetic DNA modifications on cytosine”.

Common to all, as to experiment: DAPPL (digital affinity profiling via proximity ligation, sequencing); 10 mM Tris-HCl pH 7.5, 50 mM NaCl, 1 mM DTT, 4% glycerol, room temperature, 30 min; GST-TFs on glutathione beads, 16-mer random dsDNA library, 0.1% formaldehyde crosslink after washing; high values mean tight binding
One test concerns the target T1, FLI1 (Homo sapiens, UniProt Q01543 1-452).
T1 sequence: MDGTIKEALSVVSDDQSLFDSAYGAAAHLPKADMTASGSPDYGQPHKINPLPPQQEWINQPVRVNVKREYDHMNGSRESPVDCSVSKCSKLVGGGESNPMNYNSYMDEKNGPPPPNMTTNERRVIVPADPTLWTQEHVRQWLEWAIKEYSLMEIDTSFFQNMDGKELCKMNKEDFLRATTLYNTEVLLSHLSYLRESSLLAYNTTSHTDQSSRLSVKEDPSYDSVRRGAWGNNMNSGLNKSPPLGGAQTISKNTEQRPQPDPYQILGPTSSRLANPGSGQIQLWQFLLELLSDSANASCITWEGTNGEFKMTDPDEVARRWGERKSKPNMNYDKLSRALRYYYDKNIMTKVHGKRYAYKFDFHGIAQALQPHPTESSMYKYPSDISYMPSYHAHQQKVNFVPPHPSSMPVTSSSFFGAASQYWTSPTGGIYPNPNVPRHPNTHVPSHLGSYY
The note with it: protein: recombinant; tags: N-terminal GST; dsDNA, one strand shown. The method, boiled down: (§1)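 The binding signal reported is, for every hexamer, its read frequency for a factor over its read frequency for the tag-only sample. Reads came from pools of yeast-expressed, GST-fused human transcription factors on glutathione beads, barcoded with DNA and mixed with that sample, which were incubated with 200 nmole of a random double-stranded 16-mer DNA library in Tris/NaCl/DTT/glycerol buffer at room temperature for 30 min. After washing, the pools were crosslinked with 0.1% formaldehyde, proximity-ligated with BsaI/T4 ligase for 1 h at 37 °C, PCR-amplified and sequenced on an Illumina NextSeq500.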

The target in the next test is T2, ELK1 (Homo sapiens, UniProt P19419 1-428).
T2 sequence: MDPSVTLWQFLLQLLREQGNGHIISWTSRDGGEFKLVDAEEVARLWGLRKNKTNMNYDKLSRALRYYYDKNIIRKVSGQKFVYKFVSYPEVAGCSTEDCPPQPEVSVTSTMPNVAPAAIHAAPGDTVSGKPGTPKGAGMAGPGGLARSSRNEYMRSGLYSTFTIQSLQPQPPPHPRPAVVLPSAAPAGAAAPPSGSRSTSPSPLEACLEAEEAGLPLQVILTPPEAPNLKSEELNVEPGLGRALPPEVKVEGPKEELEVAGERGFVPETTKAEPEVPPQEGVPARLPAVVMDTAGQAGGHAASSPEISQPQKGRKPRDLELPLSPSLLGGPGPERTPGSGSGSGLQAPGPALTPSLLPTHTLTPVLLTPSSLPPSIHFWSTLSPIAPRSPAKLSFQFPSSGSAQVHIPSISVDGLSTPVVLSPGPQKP
The settings on record: protein: recombinant; tags: N-terminal GST; dsDNA, one strand shown. The method, boiled down: as §1

Another test has as its target T3, GABPA (Homo sapiens, UniProt Q06546 1-454).
T3 sequence: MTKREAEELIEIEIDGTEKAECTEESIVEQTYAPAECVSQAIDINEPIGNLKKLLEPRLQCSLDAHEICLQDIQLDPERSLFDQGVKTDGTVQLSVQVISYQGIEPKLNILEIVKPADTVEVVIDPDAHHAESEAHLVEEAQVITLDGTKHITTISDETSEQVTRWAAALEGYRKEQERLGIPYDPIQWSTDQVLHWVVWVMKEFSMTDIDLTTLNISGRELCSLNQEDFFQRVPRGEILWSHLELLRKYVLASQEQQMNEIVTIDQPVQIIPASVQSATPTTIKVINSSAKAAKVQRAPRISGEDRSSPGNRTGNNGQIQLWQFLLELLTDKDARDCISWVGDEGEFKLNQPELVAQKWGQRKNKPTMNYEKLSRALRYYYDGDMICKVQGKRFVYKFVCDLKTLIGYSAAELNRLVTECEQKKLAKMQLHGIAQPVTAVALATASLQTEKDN
The note with it: protein: recombinant; tags: N-terminal GST; dsDNA, one strand shown. The procedure, abridged: as §1

Another test deals with T4, ERG (Homo sapiens, UniProt P11308 1-479).
T4 sequence: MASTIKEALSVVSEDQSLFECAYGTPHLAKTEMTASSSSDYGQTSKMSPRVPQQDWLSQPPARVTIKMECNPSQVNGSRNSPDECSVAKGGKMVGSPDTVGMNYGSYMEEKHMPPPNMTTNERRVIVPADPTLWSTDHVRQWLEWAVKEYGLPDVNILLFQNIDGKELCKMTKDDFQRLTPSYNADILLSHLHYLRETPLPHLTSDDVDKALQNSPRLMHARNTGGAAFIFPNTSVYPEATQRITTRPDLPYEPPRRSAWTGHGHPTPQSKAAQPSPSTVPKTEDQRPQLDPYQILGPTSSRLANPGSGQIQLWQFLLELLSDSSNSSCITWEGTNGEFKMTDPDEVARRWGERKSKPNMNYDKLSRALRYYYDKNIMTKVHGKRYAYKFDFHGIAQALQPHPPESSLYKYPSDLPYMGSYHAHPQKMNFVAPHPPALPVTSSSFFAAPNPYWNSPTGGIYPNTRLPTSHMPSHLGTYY
The note with it: protein: recombinant; tags: N-terminal GST; dsDNA, one strand shown. The method, boiled down:
as §1

The target in the next test is ELF1 (Homo sapiens, UniProt P32519 1-619). The note with it: protein: recombinant; tags: N-terminal GST; dsDNA, one strand shown. The method, boiled down: as §1
Chain of ELF1 (P32519 whole entry): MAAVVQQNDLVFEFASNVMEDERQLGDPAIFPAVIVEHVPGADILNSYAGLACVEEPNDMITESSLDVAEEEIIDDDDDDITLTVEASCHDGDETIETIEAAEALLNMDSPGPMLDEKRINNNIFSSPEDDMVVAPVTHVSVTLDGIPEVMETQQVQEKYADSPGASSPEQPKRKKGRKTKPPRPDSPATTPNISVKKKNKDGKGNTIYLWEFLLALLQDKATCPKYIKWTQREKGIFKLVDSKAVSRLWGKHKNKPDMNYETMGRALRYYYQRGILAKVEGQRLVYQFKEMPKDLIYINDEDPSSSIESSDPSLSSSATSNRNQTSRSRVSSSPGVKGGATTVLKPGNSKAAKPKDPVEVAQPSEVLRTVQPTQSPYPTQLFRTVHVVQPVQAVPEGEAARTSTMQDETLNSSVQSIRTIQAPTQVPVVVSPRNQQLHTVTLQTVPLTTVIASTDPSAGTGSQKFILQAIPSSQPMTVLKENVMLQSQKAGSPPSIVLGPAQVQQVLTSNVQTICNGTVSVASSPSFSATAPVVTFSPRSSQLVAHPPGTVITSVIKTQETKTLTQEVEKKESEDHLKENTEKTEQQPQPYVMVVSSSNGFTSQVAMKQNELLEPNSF
Another test addresses T5, EHF (Homo sapiens, UniProt Q9NZC4 1-300).
T5 sequence: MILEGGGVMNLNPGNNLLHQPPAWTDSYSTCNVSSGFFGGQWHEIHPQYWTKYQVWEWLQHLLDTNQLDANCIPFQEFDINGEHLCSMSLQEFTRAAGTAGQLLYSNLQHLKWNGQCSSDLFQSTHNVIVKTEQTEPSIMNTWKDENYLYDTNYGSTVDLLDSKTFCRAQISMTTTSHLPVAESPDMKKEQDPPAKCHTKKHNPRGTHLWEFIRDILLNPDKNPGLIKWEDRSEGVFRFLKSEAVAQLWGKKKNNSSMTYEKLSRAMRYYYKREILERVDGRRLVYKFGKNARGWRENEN
The note with it: protein: recombinant; tags: N-terminal GST; dsDNA, one strand shown. The method, boiled down:
as §1

For another test, the target named is SPI1 (Homo sapiens, UniProt P17947 1-270). The note with it: protein: recombinant; tags: N-terminal GST; dsDNA, one strand shown. The procedure, abridged:
as §1

The next test addresses SPIB (Homo sapiens, UniProt Q01892 1-262). The settings on record: protein: recombinant; tags: N-terminal GST; dsDNA, one strand shown. The procedure, abridged: as §1
A further test deals with T6, ELK3 (Homo sapiens, UniProt P41970 1-407).
T6 sequence: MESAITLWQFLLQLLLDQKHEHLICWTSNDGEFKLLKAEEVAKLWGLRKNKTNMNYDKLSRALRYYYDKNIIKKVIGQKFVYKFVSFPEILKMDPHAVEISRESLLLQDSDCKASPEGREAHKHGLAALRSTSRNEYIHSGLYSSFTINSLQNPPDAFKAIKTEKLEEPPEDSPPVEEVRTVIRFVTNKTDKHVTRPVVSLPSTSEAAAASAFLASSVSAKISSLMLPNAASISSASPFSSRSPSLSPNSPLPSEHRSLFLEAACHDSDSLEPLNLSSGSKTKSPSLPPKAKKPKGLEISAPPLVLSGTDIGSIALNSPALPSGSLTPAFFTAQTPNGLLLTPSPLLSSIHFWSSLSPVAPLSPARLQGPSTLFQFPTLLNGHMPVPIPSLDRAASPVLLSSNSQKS
The settings on record: protein: recombinant; tags: N-terminal GST; dsDNA, one strand shown. The method, boiled down: as §1

The target in the next test is T7, FEV (Homo sapiens, UniProt Q99581 1-238).
T7 sequence: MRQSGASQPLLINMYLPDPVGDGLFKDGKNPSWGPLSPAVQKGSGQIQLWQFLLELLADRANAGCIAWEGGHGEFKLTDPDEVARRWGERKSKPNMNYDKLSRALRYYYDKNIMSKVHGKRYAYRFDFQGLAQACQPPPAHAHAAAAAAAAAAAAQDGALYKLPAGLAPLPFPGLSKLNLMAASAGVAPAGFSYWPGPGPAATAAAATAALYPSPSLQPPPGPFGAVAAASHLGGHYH
The note with it: protein: recombinant; tags: N-terminal GST; dsDNA, one strand shown. The procedure, abridged: as §1

The target of a further test is ETV5 (Homo sapiens, UniProt P41161 1-510). The note with it: protein: recombinant; tags: N-terminal GST; dsDNA, one strand shown. The procedure, abridged: as §1
Chain of ETV5 (P41161 whole entry): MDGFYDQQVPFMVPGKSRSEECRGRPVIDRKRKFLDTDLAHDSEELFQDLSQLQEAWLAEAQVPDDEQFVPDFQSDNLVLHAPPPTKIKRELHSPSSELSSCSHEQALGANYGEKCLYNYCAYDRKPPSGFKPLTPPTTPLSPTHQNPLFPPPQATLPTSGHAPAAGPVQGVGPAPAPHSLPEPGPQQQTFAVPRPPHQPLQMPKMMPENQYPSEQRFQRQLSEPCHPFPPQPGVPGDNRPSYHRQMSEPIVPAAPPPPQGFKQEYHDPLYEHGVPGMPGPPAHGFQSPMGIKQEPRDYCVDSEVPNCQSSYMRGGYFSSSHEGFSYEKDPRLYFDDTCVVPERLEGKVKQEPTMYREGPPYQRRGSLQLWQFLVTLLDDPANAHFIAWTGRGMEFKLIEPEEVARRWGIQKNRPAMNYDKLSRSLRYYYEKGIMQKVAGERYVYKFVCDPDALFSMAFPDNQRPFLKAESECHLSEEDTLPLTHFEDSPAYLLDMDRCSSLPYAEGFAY
In a further test the target is HSF1 (Homo sapiens, UniProt Q00613 1-529). The note with it: protein: recombinant; tags: N-terminal GST; chain copies: 3; dsDNA, one strand shown. The method, boiled down: as §1
Chain of HSF1 (Q00613 whole entry): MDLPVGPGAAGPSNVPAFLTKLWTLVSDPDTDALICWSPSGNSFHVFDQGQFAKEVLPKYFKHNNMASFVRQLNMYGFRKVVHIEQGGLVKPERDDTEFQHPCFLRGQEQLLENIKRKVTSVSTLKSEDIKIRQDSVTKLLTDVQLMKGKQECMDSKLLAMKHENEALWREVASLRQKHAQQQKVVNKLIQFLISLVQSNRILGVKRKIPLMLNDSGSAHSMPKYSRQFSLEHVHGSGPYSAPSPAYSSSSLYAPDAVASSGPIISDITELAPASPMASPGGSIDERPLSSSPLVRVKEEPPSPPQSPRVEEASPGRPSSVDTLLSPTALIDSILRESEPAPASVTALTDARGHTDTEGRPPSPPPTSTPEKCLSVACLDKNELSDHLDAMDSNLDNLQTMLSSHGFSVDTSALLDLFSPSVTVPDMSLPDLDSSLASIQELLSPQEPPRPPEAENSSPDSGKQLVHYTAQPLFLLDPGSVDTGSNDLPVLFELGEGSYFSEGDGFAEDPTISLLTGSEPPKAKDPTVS
The target of the next test is T8, SPIC (Homo sapiens, UniProt Q8N5J4 1-248).
T8 sequence: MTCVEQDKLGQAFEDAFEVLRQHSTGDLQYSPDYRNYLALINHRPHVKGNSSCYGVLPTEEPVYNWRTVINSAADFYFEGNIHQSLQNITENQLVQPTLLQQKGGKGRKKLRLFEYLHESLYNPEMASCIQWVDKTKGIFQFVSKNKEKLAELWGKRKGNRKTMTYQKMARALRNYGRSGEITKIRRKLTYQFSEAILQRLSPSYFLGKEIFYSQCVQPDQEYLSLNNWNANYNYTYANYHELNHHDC
The settings on record: protein: recombinant; tags: N-terminal GST; dsDNA, one strand shown. The method, boiled down:
as §1

A further test deals with ELF4 (Homo sapiens, UniProt Q99607 1-663). The settings on record: protein: recombinant; tags: N-terminal GST; dsDNA, one strand shown. The procedure, abridged: as §1
Chain of ELF4 (Q99607 whole entry): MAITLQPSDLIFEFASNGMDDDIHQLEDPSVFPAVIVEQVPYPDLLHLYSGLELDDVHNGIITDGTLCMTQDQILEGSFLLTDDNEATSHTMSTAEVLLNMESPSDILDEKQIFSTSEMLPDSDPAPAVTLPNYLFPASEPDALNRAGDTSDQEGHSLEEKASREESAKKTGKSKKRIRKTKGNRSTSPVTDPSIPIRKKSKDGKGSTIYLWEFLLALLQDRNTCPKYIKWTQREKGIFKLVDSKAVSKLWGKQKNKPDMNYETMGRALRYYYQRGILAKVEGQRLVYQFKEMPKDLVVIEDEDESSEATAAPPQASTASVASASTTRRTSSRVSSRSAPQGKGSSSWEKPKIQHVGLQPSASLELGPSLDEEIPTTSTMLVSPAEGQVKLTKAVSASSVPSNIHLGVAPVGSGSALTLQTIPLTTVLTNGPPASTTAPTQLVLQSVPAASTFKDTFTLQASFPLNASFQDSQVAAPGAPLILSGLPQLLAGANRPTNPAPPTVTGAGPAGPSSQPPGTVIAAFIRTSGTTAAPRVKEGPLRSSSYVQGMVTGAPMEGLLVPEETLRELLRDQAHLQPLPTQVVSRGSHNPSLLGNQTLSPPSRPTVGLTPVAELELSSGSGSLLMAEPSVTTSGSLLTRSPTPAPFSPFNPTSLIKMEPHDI
A further test deals with T9, ELK4 (Homo sapiens, UniProt P28324-2 1-405).
T9 sequence: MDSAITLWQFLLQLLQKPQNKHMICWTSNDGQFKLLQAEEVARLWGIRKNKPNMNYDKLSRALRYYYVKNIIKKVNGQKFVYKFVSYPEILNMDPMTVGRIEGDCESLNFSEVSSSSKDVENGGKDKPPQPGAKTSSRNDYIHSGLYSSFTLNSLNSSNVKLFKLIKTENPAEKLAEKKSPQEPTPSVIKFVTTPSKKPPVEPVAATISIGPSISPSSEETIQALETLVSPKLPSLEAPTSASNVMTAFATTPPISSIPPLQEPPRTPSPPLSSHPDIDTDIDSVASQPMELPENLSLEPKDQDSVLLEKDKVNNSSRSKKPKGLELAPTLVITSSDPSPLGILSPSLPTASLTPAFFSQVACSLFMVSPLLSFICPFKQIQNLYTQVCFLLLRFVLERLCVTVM
The note with it: protein: recombinant; tags: N-terminal GST; dsDNA, one strand shown. The procedure, abridged:
as §1

A further test has as its target T10, ETV2 (Homo sapiens, UniProt O00321 1-342).
T10 sequence: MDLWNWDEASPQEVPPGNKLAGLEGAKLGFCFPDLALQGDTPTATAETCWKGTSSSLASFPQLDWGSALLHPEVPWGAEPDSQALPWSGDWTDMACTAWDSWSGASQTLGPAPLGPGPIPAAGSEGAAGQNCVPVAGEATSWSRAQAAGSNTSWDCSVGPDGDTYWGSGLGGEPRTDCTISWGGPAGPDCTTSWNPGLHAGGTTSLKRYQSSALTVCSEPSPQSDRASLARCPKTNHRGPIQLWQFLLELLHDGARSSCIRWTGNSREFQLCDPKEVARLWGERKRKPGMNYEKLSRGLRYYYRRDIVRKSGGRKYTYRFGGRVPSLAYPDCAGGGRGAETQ
The note with it: protein: recombinant; tags: N-terminal GST; dsDNA, one strand shown. The procedure, abridged: as §1

Another test addresses CRX (Homo sapiens, UniProt O43186 1-299). The note with it: protein: recombinant; tags: N-terminal GST; dsDNA, one strand shown. The procedure, abridged:
as §1

Another test has as its target ETV1 (Homo sapiens, UniProt P50549 1-477). The settings on record: protein: recombinant; tags: N-terminal GST; dsDNA, one strand shown. The procedure, abridged: as §1

Chain of SPIB (Q01892 whole entry): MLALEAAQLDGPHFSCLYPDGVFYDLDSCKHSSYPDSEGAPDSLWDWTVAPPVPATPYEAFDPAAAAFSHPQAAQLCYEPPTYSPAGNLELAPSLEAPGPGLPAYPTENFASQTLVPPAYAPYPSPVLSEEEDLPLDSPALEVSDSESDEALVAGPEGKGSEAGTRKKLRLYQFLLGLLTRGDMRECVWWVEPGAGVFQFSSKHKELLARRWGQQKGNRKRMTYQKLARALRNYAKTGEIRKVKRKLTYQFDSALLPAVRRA
Chain of ETV1 (P50549 whole entry): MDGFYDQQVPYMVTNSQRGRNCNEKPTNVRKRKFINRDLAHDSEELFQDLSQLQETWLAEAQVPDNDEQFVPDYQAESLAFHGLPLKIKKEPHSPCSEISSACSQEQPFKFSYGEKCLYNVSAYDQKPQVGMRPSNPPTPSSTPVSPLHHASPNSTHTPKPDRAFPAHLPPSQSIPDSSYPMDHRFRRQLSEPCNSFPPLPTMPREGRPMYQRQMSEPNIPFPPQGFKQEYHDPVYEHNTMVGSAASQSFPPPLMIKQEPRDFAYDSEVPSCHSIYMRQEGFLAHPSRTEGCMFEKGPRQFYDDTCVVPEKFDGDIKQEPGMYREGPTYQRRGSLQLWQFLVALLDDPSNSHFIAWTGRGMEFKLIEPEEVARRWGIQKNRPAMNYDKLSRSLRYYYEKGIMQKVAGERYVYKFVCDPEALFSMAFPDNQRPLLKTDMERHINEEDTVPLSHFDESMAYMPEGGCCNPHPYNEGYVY
Chain of CRX (O43186 whole entry): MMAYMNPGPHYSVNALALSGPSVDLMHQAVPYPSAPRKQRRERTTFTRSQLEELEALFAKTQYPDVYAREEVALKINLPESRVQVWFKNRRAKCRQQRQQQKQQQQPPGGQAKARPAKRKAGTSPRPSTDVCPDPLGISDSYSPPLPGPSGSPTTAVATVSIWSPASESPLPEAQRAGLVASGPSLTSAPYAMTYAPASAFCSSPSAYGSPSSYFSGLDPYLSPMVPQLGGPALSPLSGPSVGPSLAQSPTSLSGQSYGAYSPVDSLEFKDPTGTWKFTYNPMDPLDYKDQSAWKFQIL

As to CTTGTT, the binding signal in the test with FLI1 is 1.2 fold enrichment (6-mer frequency, TF over GST control); with ELK1, 1.18 fold enrichment (6-mer frequency, TF over GST control); with GABPA, 1.15 fold enrichment (6-mer frequency, TF over GST control); with ERG it was 1.26 fold enrichment (6-mer frequency, TF over GST control); with ELF1, 1.21 fold enrichment (6-mer frequency, TF over GST control); with EHF it was 1.31 fold enrichment (6-mer frequency, TF over GST control). Also, the binding signal with SPI1 was 1.25 fold enrichment (6-mer frequency, TF over GST control); with SPIB it was 1.29 fold enrichment (6-mer frequency, TF over GST control); with ELK3, 1.3 fold enrichment (6-mer frequency, TF over GST control); in the test with FEV, 1.15 fold enrichment (6-mer frequency, TF over GST control); with ETV5, 1.22 fold enrichment (6-mer frequency, TF over GST control); in the test with HSF1, 1.09 fold enrichment (6-mer frequency, TF over GST control). Further, the binding signal with SPIC is 1.25 fold enrichment (6-mer frequency, TF over GST control); with ELF4, 1.22 fold enrichment (6-mer frequency, TF over GST control); in the test with ELK4, 1.17 fold enrichment (6-mer frequency, TF over GST control); in the test with ETV2, 1.14 fold enrichment (6-mer frequency, TF over GST control); in the test with CRX, 1.1 fold enrichment (6-mer frequency, TF over GST control); with ETV1, 1.31 fold enrichment (6-mer frequency, TF over GST control).
